Activity calls are given as the source filed them. Rule for the calls: active = hit-call score of the fitted dose curve at least 0.9, where 1 is the maximum; inactive = score below 0.9.
Assays:
Settings in all cases: mRNA level, 48 h; actives raise or lower the signal
[1] = read-out: growth arrest and DNA damage 45 (GADD45B), GADD45B (gene 4616); test: LTEA_HepaRG_GADD45B: Life Technologies and Expression Analysis (LTEA) Assay for growth arrest and DNA damage 45 (GADD45B) using HepaRG (AID 2283461)
Procedure, shortened: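 HepaRG, ~100,000 cells/well, 48 h plating; serum-free induction medium; cpd 100 uM top, half-log x8, 0.5% DMSO, duplicate, 48 h; lysis in RLT, RNA isolation, qRT-PCR; norm ACTB/GAPDH/POLR2A; bidirectional fit vs DMSO.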

[2] = read-out: ABC Transporter (ABCC3), ABCC3 (gene 8714); test: LTEA_HepaRG_ABCC3: Life Technologies and Expression Analysis (LTEA) Assay for ABC Transporter (ABCC3) using HepaRG (AID 2283462)
Procedure, shortened: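 Human HepaRG, 48 h dosing, 8-pt half-log series from 100 uM, 0.5% DMSO vehicle, duplicates. ABCC3 mRNA by TaqMan qRT-PCR, housekeeping-normalized; bidirectional curve fit vs DMSO.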

[3] = read-out: ABC Transporter (ABCB11), ABCB11 (gene 8647); test: LTEA_HepaRG_ABCB11: Life Technologies and Expression Analysis (LTEA) Assay for ABC Transporter (ABCB11) using HepaRG (AID 2283463)
Procedure, shortened: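 Differentiated human HepaRG cells were exposed for 48 h in serum-free induction medium to eight half-log concentrations up to 100 uM in 0.5% DMSO. ABCB11 mRNA was quantified by qRT-PCR, normalized to ACTB, GAPDH and POLR2A, and fitted bidirectionally versus DMSO.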

[4] = read-out: ABC Transporter (ABCC2), ABCC2 (gene 1244); test: LTEA_HepaRG_ABCC2: Life Technologies and Expression Analysis (LTEA) Assay for ABC Transporter (ABCC2) using HepaRG (AID 2283464)
Procedure, shortened: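 HepaRG, 48 h post-plating; serum-free induction medium; cpd 8-pt, 100 uM top, half-log, 0.5% DMSO, duplicate, 48 h. Readout: ABCC2 mRNA by qRT-PCR, norm. ACTB/GAPDH/POLR2A. Bidirectional fit vs DMSO baseline.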

[5] = read-out: Broad substrate specificity ATP-binding cassette transporter ABCG2 (Homo sapiens) (UniProt Q9UNQ0); test: LTEA_HepaRG_ABCG2: Life Technologies and Expression Analysis (LTEA) Assay for ABC Transporter (ABCG2) using HepaRG (AID 2283465)
Procedure, shortened: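 Differentiated HepaRG cells in serum-free induction medium were exposed for 48 h, in duplicate, to eight half-log concentrations up to 100 uM in 0.5% DMSO. ABCG2 mRNA was measured by TaqMan qRT-PCR, normalized to ACTB, GAPDH and POLR2A, and fitted bidirectionally versus DMSO.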

[6] = read-out: ATP-citrate lyase (ACLY), ACLY (gene 47); test: LTEA_HepaRG_ACLY: Life Technologies and Expression Analysis (LTEA) Assay for ATP-citrate lyase (ACLY) using HepaRG (AID 2283466)
Procedure, shortened: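 Differentiated human HepaRG cells in serum-free induction medium exposed 48 h, in duplicate, to eight half-log concentrations from 100 uM top in 0.5% DMSO; ACLY mRNA measured by qRT-PCR, normalized to ACTB, GAPDH, POLR2A, fitted bidirectionally versus DMSO.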

[7] = read-out: Peroxisomal acyl-coenzyme A oxidase 1 (ACOX1) gene, ACOX1 (gene 51); test: LTEA_HepaRG_ACOX1: Life Technologies and Expression Analysis (LTEA) Assay for Peroxisomal acyl-coenzyme A oxidase 1 (ACOX1) gene using HepaRG (AID 2283467)
Procedure, shortened: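 Differentiated human HepaRG cells were exposed in duplicate for 48 h in serum-free induction medium to eight half-log concentrations up to 100 uM in 0.5% DMSO. ACOX1 mRNA was then quantified by TaqMan qRT-PCR, normalized to ACTB, GAPDH and POLR2A.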

[8] = read-out: Alkaline Phosphatase, Placental (ALPP) gene, ALPP (gene 250); test: LTEA_HepaRG_ALPP: Life Technologies and Expression Analysis (LTEA) Assay for Alkaline Phosphatase, Placental (ALPP) gene using HepaRG (AID 2283468)
Procedure, shortened: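 HepaRG, 48 h plating then 48 h dosing, serum-free induction medium, 0.5% DMSO. 8 conc, half-log, max 100 uM, duplicates. Endpoint: ALPP transcript by qRT-PCR, housekeeping-normalized; gain or loss fitted vs DMSO.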

[9] = read-out: Bcl-2 (BAD) gene, BAD (gene 572); test: LTEA_HepaRG_BAD: Life Technologies and Expression Analysis (LTEA) Assay for Bcl-2 (BAD) gene using HepaRG (AID 2283469)
Procedure, shortened: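 Differentiated human HepaRG cells in serum-free induction medium were exposed in duplicate for 48 h to eight concentrations (top 100 uM, half-log steps, 0.5% DMSO). BAD mRNA was quantified by qRT-PCR normalised to ACTB, GAPDH and POLR2A, with bidirectional fitting versus DMSO.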

[10] = read-out: Bcl-2 (BAX) gene, BAX (gene 581); test: LTEA_HepaRG_BAX: Life Technologies and Expression Analysis (LTEA) Assay for Bcl-2 (BAX) gene using HepaRG (AID 2283470)
Procedure, shortened: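 Differentiated HepaRG cells exposed 48 h in serum-free induction medium, eight half-log concentrations from 100 uM, in duplicate, 0.5% DMSO vehicle. BAX mRNA by TaqMan qRT-PCR, normalised to ACTB, GAPDH and POLR2A.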

[11] = read-out: adenosine kinase (ADK) gene, ADK (gene 132); test: LTEA_HepaRG_ADK: Life Technologies and Expression Analysis (LTEA) Assay for adenosine kinase (ADK) gene using HepaRG (AID 2283471)
Procedure, shortened: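 Read-out is ADK transcript level measured by qRT-PCR and normalised to three housekeeping genes. Cells are human HepaRG, dosed for 48 h at up to 100 uM in 0.5% DMSO. Gain or loss of signal is fitted against DMSO controls.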

[12] = read-out: Alpha-fetoprotein (AFP) gene, AFP (gene 174); test: LTEA_HepaRG_AFP: Life Technologies and Expression Analysis (LTEA) Assay for Alpha-fetoprotein (AFP) gene using HepaRG (AID 2283472)
Procedure, shortened: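 Differentiated human HepaRG cells exposed 48 h in serum-free induction medium, 8-point half-log series from 100 uM in 0.5% DMSO, duplicate. AFP mRNA by qRT-PCR, normalized to ACTB, GAPDH, POLR2A; bidirectional fit vs DMSO.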

BCL2L11 (gene 10018) = test: LTEA_HepaRG_BCL2L11: Life Technologies and Expression Analysis (LTEA) Assay for Bcl-2 (BCL2L11) gene using HepaRG (AID 2283473)
Procedure, shortened: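 Read-out is BCL2L11 transcript level by qRT-PCR, normalized to three housekeeping genes and fitted bidirectionally against 0.5% DMSO vehicle. HepaRG cells received chemicals for 48 h in serum-free induction medium, 100 uM down in half-log dilutions.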

[13] = read-out: Apoptosis regulator Bcl-2 (Homo sapiens) (UniProt P10415); test: LTEA_HepaRG_BCL2: Life Technologies and Expression Analysis (LTEA) Assay for Bcl-2 gene using HepaRG (AID 2283475)
Procedure, shortened: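 Differentiated human HepaRG cells in serum-free induction medium exposed 48 h, in duplicate, to 8-point half-log series from 100 uM in 0.5% DMSO. BCL2 mRNA by qRT-PCR (TaqMan/Fluidigm), normalized to ACTB, GAPDH, POLR2A; bidirectional fit against DMSO.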

[14] = read-out: Bcl-2 (BID) gene, BID (gene 637); test: LTEA_HepaRG_BID: Life Technologies and Expression Analysis (LTEA) Assay for Bcl-2 (BID) gene using HepaRG (AID 2283476)
Procedure, shortened: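 Gene expression by qRT-PCR in HepaRG cells after 48 h exposure, duplicate wells, eight half-log concentrations topping at 100 uM in 0.5% DMSO. Normalized to ACTB, GAPDH, POLR2A; bidirectional fitting relative to DMSO.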

Caspase-3 (Homo sapiens) = Caspase-3 (Homo sapiens) (UniProt P42574); test: LTEA_HepaRG_CASP3: Life Technologies and Expression Analysis (LTEA) Assay for cysteine-aspartic acid protease (CASP3) using HepaRG (AID 2283477)
Sequence of Caspase-3 (Homo sapiens) (P42574 whole entry, looked up): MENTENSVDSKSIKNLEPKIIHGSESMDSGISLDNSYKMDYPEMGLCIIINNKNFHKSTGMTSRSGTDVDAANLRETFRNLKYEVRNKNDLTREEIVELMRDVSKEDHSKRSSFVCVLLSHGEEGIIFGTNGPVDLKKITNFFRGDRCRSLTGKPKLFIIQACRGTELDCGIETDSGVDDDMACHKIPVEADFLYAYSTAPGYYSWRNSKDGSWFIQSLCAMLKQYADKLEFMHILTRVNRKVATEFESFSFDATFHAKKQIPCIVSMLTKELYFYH
Procedure, shortened: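 Read-out is CASP3 mRNA level by TaqMan qRT-PCR in human HepaRG cells after 48 h chemical exposure. Eight half-log concentrations topping at 100 uM were tested in 0.5% DMSO; gain or loss was fitted relative to DMSO.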

[15] = read-out: Cytochrome P450 (CYP24A1), CYP24A1 (gene 1591); test: LTEA_HepaRG_CYP24A1: Life Technologies and Expression Analysis (LTEA) Assay for Cytochrome P450 (CYP24A1) using HepaRG (AID 2283478)
Procedure, shortened: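 HepaRG, 48 h chemical exposure, 8-pt half-log CRC from 100 uM, 0.5% DMSO vehicle, duplicates. Endpoint: CYP24A1 mRNA by Fluidigm TaqMan qRT-PCR, normalized ACTB/GAPDH/POLR2A; gain/loss fit vs DMSO.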

[16] = read-out: Cytochrome P450 (CYP1A2), CYP1A2 (gene 1544); test: LTEA_HepaRG_CYP1A2: Life Technologies and Expression Analysis (LTEA) Assay for Cytochrome P450 (CYP1A2) using HepaRG (AID 2283479)
Procedure, shortened: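 CYP1A2 transcript induction or loss, quantified by Fluidigm qRT-PCR against three housekeeping genes, was fitted bidirectionally against 0.5% DMSO controls. Human HepaRG cells received eight half-log concentrations from 100 uM over 48 h.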

[17] = read-out: cysteine-aspartic acid protease (CASP8), CASP8 (gene 841); test: LTEA_HepaRG_CASP8: Life Technologies and Expression Analysis (LTEA) Assay for cysteine-aspartic acid protease (CASP8) using HepaRG (AID 2283480)
Procedure, shortened: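 Differentiated human HepaRG cells, plated 48 h then switched to serum-free induction medium, were exposed in duplicate for 48 h to 8 half-log concentrations up to 100 uM in 0.5% DMSO. CASP8 mRNA was quantified by qRT-PCR, normalized to ACTB/GAPDH/POLR2A.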

[18] = read-out: Apolipoprotein A-V (APOA5) gene, APOA5 (gene 116519); test: LTEA_HepaRG_APOA5: Life Technologies and Expression Analysis (LTEA) Assay for Apolipoprotein A-V (APOA5) gene using HepaRG (AID 2283474)
Procedure, shortened: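 Readout is APOA5 transcript level by qRT-PCR on Fluidigm dynamic arrays, normalized to three housekeeping genes. HepaRG cultures received chemicals for 48 h at up to 100 uM (half-log steps, 0.5% DMSO), with gain or loss scored relative to DMSO.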

Measured: AC50

Sequence of Broad substrate specificity ATP-binding cassette transporter ABCG2 (Homo sapiens) (Q9UNQ0 whole entry, looked up): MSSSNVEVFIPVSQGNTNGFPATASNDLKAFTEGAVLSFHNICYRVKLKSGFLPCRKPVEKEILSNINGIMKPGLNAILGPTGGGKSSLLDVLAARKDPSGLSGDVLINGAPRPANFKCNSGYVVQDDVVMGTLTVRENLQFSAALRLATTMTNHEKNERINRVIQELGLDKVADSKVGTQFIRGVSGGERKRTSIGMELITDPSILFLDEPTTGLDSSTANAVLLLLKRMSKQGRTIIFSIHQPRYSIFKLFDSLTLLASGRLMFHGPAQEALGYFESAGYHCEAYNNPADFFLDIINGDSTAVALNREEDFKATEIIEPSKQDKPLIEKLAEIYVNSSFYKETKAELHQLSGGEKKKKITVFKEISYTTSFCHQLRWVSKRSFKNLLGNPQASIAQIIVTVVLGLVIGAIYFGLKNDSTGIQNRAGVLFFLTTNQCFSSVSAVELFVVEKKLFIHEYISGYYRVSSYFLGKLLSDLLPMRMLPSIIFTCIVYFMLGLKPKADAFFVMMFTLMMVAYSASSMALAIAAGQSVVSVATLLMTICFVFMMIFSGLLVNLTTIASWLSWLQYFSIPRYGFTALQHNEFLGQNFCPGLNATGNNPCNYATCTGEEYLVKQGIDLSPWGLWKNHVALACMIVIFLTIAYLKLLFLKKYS
Sequence of Apoptosis regulator Bcl-2 (Homo sapiens) (P10415 whole entry, looked up): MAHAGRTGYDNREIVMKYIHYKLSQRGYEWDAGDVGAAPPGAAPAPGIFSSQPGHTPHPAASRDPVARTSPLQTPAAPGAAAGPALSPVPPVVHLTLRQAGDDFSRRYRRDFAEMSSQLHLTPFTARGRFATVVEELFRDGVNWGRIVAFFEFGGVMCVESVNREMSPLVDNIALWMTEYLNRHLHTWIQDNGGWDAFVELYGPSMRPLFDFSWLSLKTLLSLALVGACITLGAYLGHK

NCC1(Cc2noc(=O)[nH]2)CCCCC1
not listed: [18]
inactive: all other assays above

NC(=O)Cn1c(=O)cc(CCN2CCN(c3nccc4sccc34)CC2)c2ccc(F)cc21
active: [2] 78.1 µM | [8] 50 µM | [12] 50 µM | [13] 50 µM
not listed: [10] | [14] | [18]
inactive: all other assays above

COC(=O)c1ccc(O)cc1
not listed: [10] | [18]
inactive: all other assays above

CC(=O)OC/C=C(\C)CCC=C(C)C
not listed: [14] | [18]
inactive: all other assays above

CCCCCCCCCCCCCCCCCC(=O)O
not listed: [6]
inactive: all other assays above

COCCOC[C@H](CC1(C(=O)NC2CCC(C(=O)O)CC2)CCCC1)C(=O)Oc1ccc2c(c1)CCC2 (some centres undefined)
not listed: [6]
inactive: all other assays above

Cc1ccc(C)c(C)c1
not listed: [14]
inactive: all other assays above
